# AmpC inh no detg – inhibitors of E. coli AmpC beta-lactamase without detergent. P00811. AmpC nitrocefin hydrolysis, absorbance 480 nm, 0.0001% Triton. Potency, µM (highest dose often 57.1 µM), for inactives: top-dose activity change, negative = inhibition, usual class: inhibitors. 330,000 compounds, 0.52% hits;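 note: plate controls were no compound for no effect and no enzyme for full effect; nearly all actives have a fitted effect of over 20% in size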
# Target sequence (P00811 whole entry, looked up): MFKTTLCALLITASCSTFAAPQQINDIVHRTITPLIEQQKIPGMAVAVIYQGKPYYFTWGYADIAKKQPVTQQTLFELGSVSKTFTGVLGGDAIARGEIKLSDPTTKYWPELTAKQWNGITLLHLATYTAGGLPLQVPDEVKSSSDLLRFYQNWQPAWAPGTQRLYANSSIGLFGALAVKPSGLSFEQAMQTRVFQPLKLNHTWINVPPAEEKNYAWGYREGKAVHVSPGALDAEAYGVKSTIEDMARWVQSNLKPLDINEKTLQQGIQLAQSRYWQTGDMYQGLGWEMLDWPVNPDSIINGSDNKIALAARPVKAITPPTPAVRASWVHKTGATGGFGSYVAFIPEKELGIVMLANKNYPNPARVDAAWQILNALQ
#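 AmpC (5.3 nM in the dispensed reagent) in 20 mM phosphate pH 7.0 with 0.01% (detergent screen) or 0.0001% Triton X-100 was preincubated with compounds for 15 min at room temperature. Nitrocefin was then added from an 800 uM solution, and hydrolysis was followed at 480 nm.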
# FMDV inh – antivirals against foot and mouth disease virus; Potency, µM (doses to about 57.9 µM), without a hit: top-dose activity change, negative = inhibition, usual class: inhibitors; FMDV antiviral cell-based qHTS; 410,000 compounds, 1.2% hits; AID 1159524; calls by dose curve; tested in HEK293T cells; note: read-out not given here; nearly all actives have a fitted effect of over 45% in size
# AMA1 RON2 block – inhibitors of Plasmodium falciparum AMA1-RON2 interaction; AlphaScreen AMA1-biotinylated RON2 peptide binding; Potency, µM (highest dose often 58.2 µM), for the others: at the top dose activity change, negative = inhibition, most hits filed as inhibitors; 360,000 compounds, 0.2% hits;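 note: 0% = vehicle wells and -100% = peptide control; nearly all actives have a fitted effect of over 45% in size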
#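 AMA1 (3D7) with his tag at 25 nM final met compounds first, then biotinylated RON2 peptide at 25 nM; detection used donor plus acceptor beads, 10 µg/mL apiece, read by AlphaScreen after 30 min at room temperature.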
# Sm TGR inh – blocks Schistosoma mansoni thioredoxin glutathione reductase; 360,000 compounds, 3% hits; Potency, µM (top dose mostly 114 µM), for the others: top-dose activity change, negative = inhibition, actives largely listed as inhibitors; purified TGR, DTNB reduction, TNB absorbance 405 nm; note: nearly all actives have a fitted effect of over 60% in size
#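 Kinetic colorimetric format: TGR-catalysed, NADPH-driven DTNB reduction monitored via TNB absorbance. Enzyme dispensed at 20 nM; compound exposure 15 min at room temperature before reaction start.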
# AmpC inh detg – inhibitors of E. coli AmpC beta-lactamase with detergent. Potency, µM (titrated, usually from 114 µM), without a hit: at the top dose activity change, negative = inhibition, most hits filed as inhibitors. AID 485294. AmpC hydrolysis of nitrocefin, absorbance 480 nm, 0.01% Triton. 370,000 compounds, 0.041% hits;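 note: 0% = no-compound wells and -100% = no-enzyme wells; nearly all actives have a fitted effect of over 25% in size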
#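 20 mM phosphate pH 7.0 + 0.01% (detergent screen) or 0.0001% Triton X-100; 5.3 nM AmpC reagent; cpd preinc 15 min RT; nitrocefin (800 uM stock) to start; A480 q20 s × 4 min; Activity was normalised to no-enzyme and no-compound control wells.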
# Active calls of the source: *; ? = inconclusive; / = not tested or not shown; [ ] = another dose, or the depositor's remark. In the library only some 4.1% were active in any assay of this set; here they are far more common. Unless noted, calls come from the whole dose curve; as a rule, active = well fitted curve in the direction sought with a large enough effect; inconclusive = small, poorly fitted or top-dose-only effect, or another doubt; inactive = no such curve, though single readings can be large; an effect the other way counts as inactive or inconclusive. Unless noted, % is set by controls: 0 for no effect and ±100 for the full control effect; potency is the fitted concentration of half-maximal effect.
SMILES,AmpC inh no detg,FMDV inh,AMA1 RON2 block,Sm TGR inh,AmpC inh detg
Cc1ccn2c(Nc3ccc4c(c3)OCCO4)c(-c3ccc(N(C)C)cc3)nc2c1,/,42.4%,/,6.4%,3.9%
COc1cccc(-c2nnc3sc(-c4ccccc4)nn23)c1,-4.7%,36.6%,-2.2%,-0.8%,?
O=[N+]([O-])c1ccc(Nc2ccc(Cl)cc2)nc1,-1.2%,9.3%,-9.0%,4.5%,-9.8%
Cc1cc(C)c2c(c1)NC(C(=O)O)C1CC=CC21 (stereo not given),-35.3%,0.0%,?,0.631µM*,-0.1%
CCCn1c(CCC(=O)O)ccc1-c1ccc(OC)cc1,/,/,17.7%,39.8µM*,2.8%
O=[N+]([O-])c1cccc(N=NN(CCO)c2cccc([N+](=O)[O-])c2)c1,-20.1%,-22.1%,-1.1%,-4.7%,2.3%
COc1ccc(-n2nc(C(=O)N(C)c3cc(Cl)ccc3OC)c3c4ccccc4n(C)c3c2=O)cc1,/,?,/,-7.1%,-3.6%
Cc1ccccc1Cn1c(=O)n(CCCCC(=O)NCc2ccc3c(c2)OCO3)c(=O)c2ccccc21,/,-26.7%,/,-1.3%,13.4%
COCCNC(=O)CCn1c(=O)[nH]c2cc(OC)c(OC)cc2c1=O,/,-16.5%,/,-1.5%,5.0%
Cc1c(C(c2ccc(O)cc2)c2c(O)c3ccccc3oc2=O)c(=O)n(-c2ccccc2)n1C (stereo not given),?,10.1%,-2.0%,14.1µM*,3.8%
Cc1ccccc1Cn1c(=O)n(CCCCC(=O)NCCc2ccccc2)c(=O)c2ccccc21,/,-7.5%,/,-3.5%,19.4%
COC(=O)[C@@]12C[C@@H](CC(=O)N3CCCC3)C(=O)N(Cc3cccc4ccccc34)C1=CCC(C)(C)C2,/,-11.7%,-11.2%,/,/
CCOc1ccc(C(=O)c2cn(Cc3ccccc3)c3c(F)cc(F)cc3c2=O)cc1,/,-16.8%,/,0.9%,-9.6%
Cc1oc(-c2ccccc2F)nc1CS(=O)CC(=O)NC1CC1 (stereo not given),-10.8%,3.9%,5.2%,?,-11.2%
CCC(COC)Oc1cc(NCc2ccccc2)c2ncn(C(C)C)c2c1 (stereo not given),131.6%,-9.1%,-22.1%,28.2µM*,5.9%
CCOC(=O)[C@]12Cc3ccccc3[C@H]1N(CCC(=O)OC)C(=O)c1cc(OC)ccc12,/,28.2µM*,11.7%,/,/
Cn1c2cc(B(O)O)sc2c2cnn(Cc3c(F)cccc3Cl)c(=O)c21,5.01µM*,/,/,2.0%,2.51µM*
COc1ccc(/C=C/C(=O)CC(O)(c2ccccc2)C(F)(F)F)cc1 (stereo not given),-22.4%,35.5µM*,-11.6%,-31.5%,-8.7%
Cc1nc2c(OCC(=O)c3ccc(F)cc3)cccn2c1N(C)Cc1cccs1,/,22.6%,14.6%,/,/
CN(C1CCCCC1)S(=O)(=O)c1ccc2c(c1)c(=O)c(C(=O)N1CCN(c3ccccc3F)CC1)cn2C,/,4.9%,/,-10.1%,-4.4%
CCOC(=O)c1ccc(NC(=O)c2c(NCc3cccs3)sc3c2CCCCC3)cc1,/,5.8%,/,14.1µM*,-1.0%
Cc1ccc(CNC(=O)[C@H]2C[C@@H]2[C@H](NP(=O)(c2ccccc2)c2ccccc2)c2ccccc2)o1,28.4%,-4.9%,-0.1%,50.1µM*,?
O=C(Nc1ccc(Cl)cc1C(=O)Nc1ccncc1)c1ccco1,-0.9%,-19.8%,2.1%,39.8µM*,0.4%
O=C(Nc1ccc(F)cc1)c1nc[nH]c1C(=O)Nc1ccccc1[N+](=O)[O-],2.2%,-5.8%,17.3%,-3.6%,?
COc1cc(OC)c(N(C)S(=O)(=O)c2cccc(C(=O)OCC(=O)c3c[nH]c4ccccc34)c2)cc1Cl,3.98µM*,8.91µM*,17.9%,5.8%,?
SMILES,AmpC inh no detg,FMDV inh,AMA1 RON2 block,Sm TGR inh,AmpC inh detg
CC(C)(CNC(=O)c1cnn(-c2nccc(-c3ccccc3F)n2)c1C1CC1)N1CCOCC1,/,-2.3%,/,/,/
O=C(COc1ccc([N+](=O)[O-])cc1)Nc1nc2c(s1)CCCC2,/,?,/,0.6%,-0.2%
C#CCNC(=O)C1=C[C@@H](c2ccc(C(F)(F)F)cc2)C[C@@H](OCCCCO)O1,83.3%,0.0%,9.8%,22.4µM*,2.9%
O=C(c1cc2cc(Cl)ccc2[nH]1)N1CCN(C(=O)c2ccco2)CC1,63.0%,5.2%,0.0%,15.8µM*,-2.5%
CC(=O)c1c(C)[nH]c(C2=NNC(=NCc3ccccc3)SC2)c1C,-36.0%,25.6%,0.0%,11.2µM*,-7.8%
O=[N+]([O-])c1cc(S(=O)(=O)NCCN2CCOCC2)ccc1Sc1nnnn1-c1ccccc1,127.3%,?,1.2%[11.6 µM],17.8µM*,?
CC(C)Oc1ccc(C(=O)NC(=S)Nc2ccc(Cl)c(C(=O)O)c2)cc1,-2.9%,-13.2%,-4.1%,39.8µM*,-0.1%
Cc1ccc(Cn2c(C)c(CNC3CCCCC3)c(C(=O)O)c2C)cc1,/,-29.2%,/,-0.3%,19.3%
COc1ccc(CNc2ccnc(-c3ccc(N(C)C)cc3)n2)c(OC)c1,/,2.7%,/,/,/
c1ccc(-c2cn3nc(-c4ccccc4)sc3n2)cc1,/,10µM*,15.0%,/,/
O=S(=O)(c1ccccc1)c1nc(-c2ccco2)oc1N1CCCCC1,-16.9%,-5.7%,2.4%,44.7µM*,-1.7%
CSc1cccc(NC(=O)C2CCN(c3ncnc4c3nc3n4CCCCC3)CC2)c1,/,-21.4%,/,2.2%,1.1%
CS(=O)(=O)N1CCC2(CC1)CN(C(c1ccccc1)c1ccccc1)C2,/,-2.2%,/,/,/
Cc1nc2cncnc2n(C2CC2)c1=O,/,-13.5%,/,/,/
COc1ccccc1CNc1nc(NCc2ccccc2F)c2sccc2n1,/,28.2µM*,-27.1%,/,/
CCOc1ccc(N2C(=O)/C(=C/c3ccco3)C(=O)NC2=S)cc1,12.6µM*,-16.9%,3.98µM*,22.4µM*,?
CCOC(=O)[C@]12Cc3cc(OC)ccc3[C@H]1N(C(C)C)C(=O)c1cc(OC)ccc12,/,15.8µM*,0.0%,/,/
CCOC(=O)C1=C[C@@H](c2ccccc2)N(S(=O)(=O)c2ccc(C)cc2)[C@H]1c1cccc(Cl)c1,/,-17.9%,5.7%,/,/
O=S(=O)(c1ccc(F)cc1)N1CCC(N2CCCC2)CC1,-17.9%,-2.6%,-14.3%,-12.6%,?
CCOC(=O)C1CCCN(c2c(NCCCN(CC)c3ccccc3)c(=O)c2=O)C1 (stereo not given),?,3.6%,3.5%,0.4%,1.9%
CCn1c2ccccc2c2cc(N)ccc21,-29.1%,-16.7%,4.6%,4.1%,-5.2%
O=C1CC(c2nnc(Cc3ccc(F)cc3Cl)o2)CN1c1ccccc1 (stereo not given),/,12.3%,/,-4.6%,-4.8%

# High-throughput results as filed in PubChem.
